Assay outcomes from PubChem BioAssay.
Hits are enriched below; roughly 2.4% of the tested compounds scored in any of these assays.
POLH inh = DNA polymerase eta (human) inhibition | Q9Y253 | recombinant Pol eta, fluorescent DNA replication assay | Potency, µM (top dose mostly 114 µM), actives largely listed as inhibitors | 1.2% of 390,000 active | AID 588591
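Pol eta at 10 nM preincubated with compounds 15 min at room temperature; reaction started with fluorescent substrate (50 nM final) and read kinetically at 0 and 10 min.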
WRN inhibitor = blocks human WRN helicase; Q14191; WRN helicase unwinding, fluorescent forked duplex, kinetic; Potency, µM (series often up to 114 µM), most hits filed as inhibitors; 0.46% of 360,000 active; AID 651768; further: nearly all actives have a fitted effect of over 55% in size
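WRN at 20 nM final preincubated with compound 15 min at room temperature; reaction started with 100 nM fluorophore/quencher forked duplex oligonucleotide and 2 mM ATP final. Unwinding followed kinetically by red fluorescence (ex 525, em 598 nm).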
POLB inh = blocks human DNA polymerase beta activity; P06746; Pol beta primer extension/strand displacement, fluorescence kinetic; Potency, µM (top dose mostly 114 µM), most hits filed as inhibitors; 1.3% of 340,000 active
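Curves were derived by four-parameter Hill fits of normalized qHTS data. The kinetic fluorescent primer-extension read was taken at 0 and 10 min after 50 nM substrate, following a 15 min room-temperature preincubation of 10 nM enzyme with compounds.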
POLI inh = DNA polymerase iota (human) inhibition; Q9UNA4; Pol iota fluorescent replication assay, 10 min; Potency, µM (titrated, usually from 115 µM), actives largely listed as inhibitors; 1% of 390,000 active
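Fluorescent replication assay read twice, at 0 min and 10 min after adding 50 nM (final) substrate. Enzyme (10 nM) and compounds were first incubated 15 min at room temperature; enzyme-free buffer wells were negative controls.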
POLK inh = DNA polymerase kappa (human) inhibition; 0.53% of 400,000 active; Potency, µM (series often up to 107 µM), most hits filed as inhibitors; Q9UBT6; purified Pol kappa, fluorescent DNA synthesis assay, 10 min
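Kinetic fluorescence screen: compound preincubated 15 min RT with 10 nM enzyme; 50 nM substrate (final) initiates; reads at 0/10 min.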
FEN1 inh = human FEN1 inhibition; P39748; Recombinant FEN1 flap cleavage, fluorescence, 15 min; Potency, µM (titrated, usually from 114 µM), most hits filed as inhibitors; 0.35% of 390,000 active; AID 588795; further: nearly all actives have a fitted effect of over 65% in size
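Reaction started by adding substrate (50 nM final) to 10 nM enzyme after 15 min room-temperature compound preincubation. Reads at 0 and 15 min, with data normalized and fitted to a four-parameter Hill equation.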
Each line names hits and unclear results; the compound was inactive in the other large screens. The call rests on the fitted dose curve; in most records, active means well fitted curve in the direction sought with a large enough effect; inconclusive means small, poorly fitted or top-dose-only effect, or another doubt; inactive means no such curve, though single readings can be large; an effect the other way counts as inactive or inconclusive.

N#CCC(=O)c1sccc1-n1cccc1	WRN inhibitor inconclusive, POLI inh inconclusive, POLK inh 79µM
O=C(Cc1cccs1)Nc1nnc(-c2ccncc2)s1	POLB inh inconclusive, POLI inh 63.1µM
O=C(Nc1ccccc1C(=O)O)c1cccc(NC(=O)c2ccccc2Br)c1	none
O=NN(CCCl)C(=O)NC1CCCCC1	none (no result: POLH inh, WRN inhibitor, POLB inh, POLI inh, FEN1 inh)
CCOC(=O)c1sc(N2N=C(C)C(N=Nc3cccc(C)c3)C2=O)nc1C (configuration not stated)	POLH inh 40µM, POLB inh inconclusive, POLI inh 50µM, POLK inh 89µM
Cc1nnc(NC(=O)c2nc(S(=O)(=O)Cc3ccccc3C)ncc2Cl)s1	POLH inh 56µM, POLB inh inconclusive, POLI inh inconclusive
CC(=O)NN1C(=O)/C(=C\c2ccc(Br)o2)SC1=S	POLH inh 25µM, POLB inh 28µM, POLI inh inconclusive, POLK inh inconclusive
O=C1C2CC=C(Cl)CC2C(=O)N1c1ncn[nH]1 (configuration not stated)	POLH inh 22µM, POLB inh 28µM, POLI inh inconclusive
CCCCOC(=O)CSC1=C(C#N)C(c2ccccc2OCC)C(C#N)C(=O)N1 (configuration not stated)	POLI inh 79.4µM
COc1cc(OC)c(/C=C/c2cc(/C=C/c3c(OC)cc(OC)cc3OC)[n+](C)c3ccccc23)c(OC)c1	FEN1 inh 14µM (no result: POLH inh, WRN inhibitor, POLB inh)
O=C(CCC1N=C2c3ccccc3N=C(SCc3ccc(Cl)cc3)N2C1=O)NCCc1ccccc1 (configuration not stated)	POLI inh 89.1µM (no result: WRN inhibitor)
CCOC(=O)C1=C(C)NC(=S)NC1c1ccco1 (configuration not stated)	POLH inh inconclusive, WRN inhibitor inconclusive, POLI inh 22µM, POLK inh inconclusive
COc1cc(NC(=O)CCS(=O)(=O)c2ccc3c(c2)CC(=O)N3C)cc(OC)c1OC	none (no result: WRN inhibitor)
COc1cc(C=C2C(=O)C=CC2=O)ccc1O	WRN inhibitor 10µM (no result: POLH inh, POLB inh, POLI inh, POLK inh, FEN1 inh)
Cc1cc(Br)cc2c1N(Cc1ccccc1OC(C)C)C(=O)C2=O	POLI inh inconclusive (no result: POLH inh, WRN inhibitor)
Cc1ccccc1Nc1nn2c(=O)c3ccc(C(=O)NCc4cccs4)cc3nc2s1	POLH inh inconclusive, POLB inh 20µM, POLI inh 79µM (no result: WRN inhibitor)
CC(=O)O[C@]1(C(C)=O)CC[C@H]2C3C=C(Cl)C4=CC(=O)[C@@H]5C[C@H]5[C@]4(C)C3CC[C@@]21C (some centres not stated)	POLB inh inconclusive, POLI inh inconclusive (no result: WRN inhibitor, POLK inh, FEN1 inh)
CN1CCN(c2ncc3nc(-c4cc(F)cc(F)c4)c(=O)n(CCc4ccccc4)c3n2)CC1	none (no result: POLH inh, WRN inhibitor, POLB inh, POLI inh, FEN1 inh)
COc1cc(NC(=O)CSc2cc(=O)n(C)c3ccccc23)cc(OC)c1OC	none (no result: WRN inhibitor)
O=C(NCCc1ccc(F)cc1)c1ccc(Cl)c(S(=O)(=O)N2CCOCC2)c1	POLH inh 45µM, POLI inh inconclusive (no result: POLB inh)
CC(=O)Oc1ccc(C(=O)Nc2cccc(-c3nnc(-c4ccco4)o3)c2)cc1	POLB inh 20µM
N#Cc1cccc(C(c2nnnn2C2CCCC2)N2CCCCCC2)c1 (configuration not stated)	none
O=C(O)Cn1cc(/C=c2/sc3nc4ccccc4n3c2=O)c2ccccc21	POLH inh 79.4µM, WRN inhibitor inconclusive, POLK inh inconclusive, FEN1 inh inconclusive
COc1ccc(-c2nc3cnc(OC)nc3n(C)c2=O)cc1	none (no result: POLH inh, WRN inhibitor, POLB inh, POLI inh, FEN1 inh)
Cc1cc2nc(-c3ccc(SCC(=O)N4CCOCC4)nc3)[nH]c2cc1C	POLB inh inconclusive, POLI inh inconclusive
Cc1ccc(S(=O)(=O)N2C(c3ccc(Cl)c(Cl)c3)CC=C(C(=O)O)C2c2ccc(Cl)cc2)cc1 (configuration not stated)	none (no result: POLH inh, POLB inh, POLI inh, POLK inh, FEN1 inh)
CCOC(=O)c1[nH]c(C)c(CCC(=O)N2CCN(c3cc(C)ccc3C)CC2)c1C	none (no result: WRN inhibitor)
Cc1ccc(-c2nc(-c3cc4cccc(OCc5cccc(F)c5)c4oc3=O)no2)cc1	POLH inh 35µM, POLB inh 35µM (no result: WRN inhibitor)
O=C1c2cccnc2C(Nc2ccccc2)N1Cc1ccco1 (configuration not stated)	POLI inh 13µM
COc1ccc(OC)c(S(=O)(=O)Nc2ccc(O)c(Sc3ncn[nH]3)c2)c1	POLH inh inconclusive, WRN inhibitor inconclusive, POLB inh 79µM, POLI inh inconclusive
Cc1ccc(CC(=O)Nc2ncc([N+](=O)[O-])s2)cc1	none
Cc1nnc(N/N=C/c2cccc(OCc3ccc(Cl)c(Cl)c3)c2)n1N	POLH inh inconclusive, POLI inh 6.3µM
O=C(O)CCN1C(=O)/C(=C\c2ccncc2)SC1=S	none
CN1C(=O)c2ccccc2Sc2ccc(NC(=O)Cc3c(F)cccc3Cl)cc21	POLB inh 20µM, POLI inh inconclusive (no result: WRN inhibitor)
